# From PubChem BioAssay (NCATS)
# Where “and” joins values, the source holds several entries; their conditions need not be identical. Equal entries are not always repeated. Records with an inconclusive call do not appear. A call without a number means that no potency is given here. Where a structure was tested more than once in an assay, its records may differ in their call. Calls of active or inactive are those of the source. Unless noted, the call rests on the fitted dose curve.
# Experiments:
# [1] = Primary qHTS for Huh7 cytotoxicity: counterscreen for inhibitors of MERS-S pseudotyped particle cell entry (AID 1479147); conditions: outcome: dose series up to 57.1 µM unless noted
# [2] = Primary qHTS for inhibitors of MERS-S pseudo-typed particle cell entry (AID 1479149); conditions: outcome: dose series up to 57.1 µM unless noted; further: nearly all actives have a fitted effect of over 60% in size; further: potency means the concentration at half of the fitted maximal effect
# [3] = Cytotoxicity counterscreen for inhibitors of SARS-CoV-2 cell entry (AID 1645845); conditions: outcome: dose series up to 57.1 µM unless noted; further: nearly all actives have a fitted effect of over 50% in size
# How it was run: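 48 h compound treatment (after 1 h preincubation), HEK293-ACE2 cells, 37 C/5% CO2; ATP luminescence endpoint; normalized to cell wells and media blanks.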
# [4] = Primary qHTS to identify inhibitors of SARS-CoV-2 cell entry (AID 1645846); conditions: SARS-CoV-2 pseudovirus cell entry assay, luminescence; activity change, negative = inhibition: at 57.1 µM (top of the series) unless noted; further: nearly all actives have a fitted effect of over 45% in size; further: potency means the concentration at half of the fitted maximal effect
# How it was run: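 Luminescence readout (Bright-Glo luciferase) 48 h after pseudoparticle addition. HEK293-ACE2 cells, 1500/well; compound pre-incubation 1 h; Normalized to spike PP and bald PP.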
# [5] = Primary qHTS for Vero E6 cytotoxicity: counterscreen for inhibitors of SARS-S pseudo-typed particle cell entry (AID 1479150); conditions: outcome: dose series up to 57.1 µM unless noted
# [6] = target: Glutathione peroxidase 1 (Homo sapiens) (UniProt P07203); experiment: Primary qHTS Assay for Inhibitors of Recombinant Selenoprotein Glutathione Peroxidase 1 (GPX1) (AID 1845191; active means well fitted curve in the direction sought with a large enough effect; an effect the other way counts as inactive or inconclusive; further: nearly all actives have a fitted effect of over 65% in size)
# How it was run: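 10 nM GPX1 + cpd, 30 min RT; start w/ 1 mM GSH, 0.5 mM cumene hydroperoxide, 0.5 mM NADPH, 100 nM GR, 0.01% BSA; buffer 50 mM Tris-HCl pH 7.5, 2 mM EDTA, 150 mM NaCl; Fl 340/450, 0 & 15 min.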
# [7] = target: Phospholipid hydroperoxide glutathione peroxidase GPX4 (Homo sapiens) (UniProt P36969); experiment: Primary qHTS Assay for Inhibitors of Recombinant Selenoprotein Glutathione Peroxidase 4 (GPX4) (AID 1845192; active means well fitted curve in the direction sought with a large enough effect; an effect the other way counts as inactive or inconclusive; further: nearly all actives have a fitted effect of over 65% in size)
# How it was run: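 NADPH consumption, followed by fluorescence at 340/450 nm between 0 and 15 min, reports GPX4 activity via coupled glutathione reductase (100 nM). Enzyme 200 nM was pre-exposed to compound 30 min; 0.5 mM cumene hydroperoxide and 1 mM GSH served as substrates.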
# [8] = Confirmatory qHTS for VERO E6 Cytotoxicity Assay: Counterscreen for SARS-CoV-2 CPE Assay (AID 1508605); further: nearly all actives have a fitted effect of over 60% in size
# [9] = Confirmatory qHTS to identify inhibitors of SARS-CoV-2 cell entry (AID 1645844); further: potency means the concentration at half of the fitted maximal effect; nearly all actives have a fitted effect of over 45% in size
# How it was run: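 Luminescence from a luciferase reporter, read 48 hr after pseudotyped-particle addition, gives entry signal, normalised to spike-bearing PP wells and bald PP lacking fusion protein wells. Cells are Expi293F stably expressing human ACE2, compound-pretreated 1 hr.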
# [10] = Confirmatory qHTS for activators (rescue) of SARS-CoV-2 Cytopathic Effect (CPE) (AID 1508606); further: potency means the concentration at half of the fitted maximal effect; nearly all actives have a fitted effect of over 70% in size
# [11] = target: Peroxisome proliferator-activated receptor delta (Homo sapiens) (UniProt Q03181); experiment: qHTS assay for small molecule agonists of peroxisome proliferator-activated receptor delta signaling (AID 588534)
# How it was run: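 Reporter cells were plated and held 5 hrs at 37 C before compounds were added. After 18 hrs at 37 C, CCF4 dye was loaded for 2 hrs at RT and fluorescence measured.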
# [12] = VSVG counterscreen qHTS to identify inhibitors of SARS-CoV-2 cell entry (AID 1645847); further: potency means the concentration at half of the fitted maximal effect; nearly all actives have a fitted effect of over 65% in size
# How it was run: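 HEK293-ACE2 cells (Expi293F stably expressing human ACE2) were pretreated with compound for 1 h at 37 °C, then infected with MLV-based VSV-G pseudotyped particles for 48 h. Luciferase luminescence was normalized to VSV-G PP and bald PP wells.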
# [13] = KB-8-5-11 P-gp reporter qHTS against the NCATS DSHEA and TCM libraries (AID 1919977; active means well fitted curve in the direction sought with a large enough effect; an effect the other way counts as inactive or inconclusive)
# How it was run: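 P-gp-overexpressing KB-8-5-11 cells (500/well) were plated in colchicine-free DMEM with 10% FBS, attached ~4 h, then exposed to substance titrations for ~72 h at 37C. Viability was read by CellTiter-Glo luminescence.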
# Chain of Phospholipid hydroperoxide glutathione peroxidase GPX4 (Homo sapiens) (P36969 whole entry, looked up): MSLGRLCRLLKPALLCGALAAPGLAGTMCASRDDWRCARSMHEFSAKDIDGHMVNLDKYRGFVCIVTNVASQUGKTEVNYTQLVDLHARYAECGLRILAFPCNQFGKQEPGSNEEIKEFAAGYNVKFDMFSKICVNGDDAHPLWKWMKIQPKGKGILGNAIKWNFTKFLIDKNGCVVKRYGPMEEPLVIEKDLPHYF
# Chain of Glutathione peroxidase 1 (Homo sapiens) (P07203 whole entry, looked up): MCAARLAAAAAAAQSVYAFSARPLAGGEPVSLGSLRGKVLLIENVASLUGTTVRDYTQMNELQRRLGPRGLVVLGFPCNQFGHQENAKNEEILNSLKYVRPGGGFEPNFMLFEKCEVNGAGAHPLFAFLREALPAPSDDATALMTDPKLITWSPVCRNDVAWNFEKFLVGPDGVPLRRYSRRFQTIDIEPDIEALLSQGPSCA
# Chain of Peroxisome proliferator-activated receptor delta (Homo sapiens) (Q03181 whole entry, looked up): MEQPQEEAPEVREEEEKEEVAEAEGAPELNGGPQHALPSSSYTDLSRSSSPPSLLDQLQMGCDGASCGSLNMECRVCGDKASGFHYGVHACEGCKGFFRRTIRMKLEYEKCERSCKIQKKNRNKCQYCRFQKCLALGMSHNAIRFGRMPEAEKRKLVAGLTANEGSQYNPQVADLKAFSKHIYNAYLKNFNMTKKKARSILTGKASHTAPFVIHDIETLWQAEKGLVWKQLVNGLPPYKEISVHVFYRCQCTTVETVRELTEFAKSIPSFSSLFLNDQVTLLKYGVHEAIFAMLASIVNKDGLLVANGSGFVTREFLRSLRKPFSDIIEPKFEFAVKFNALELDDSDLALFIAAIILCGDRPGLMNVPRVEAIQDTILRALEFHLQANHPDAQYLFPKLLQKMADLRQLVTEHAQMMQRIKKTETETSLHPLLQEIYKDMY
compound,measurement,setting,value
CN[C@@H]1[C@@H](O[C@H]2O[C@H](CO)[C@@H](N)[C@H](O)[C@H]2O)O[C@H]2C[C@@H](N)[C@H](O[C@H]3[C@H](O)[C@@H](O)[C@H](N)C[C@@H]3N)O[C@@H]2[C@@H]1O,Potency,[1],inactive
same,Potency,[2],inactive
same,Potency,[3],inactive
same,"activity change, negative = inhibition",[4],-26.5%
C=C[C@H]1CN2CC[C@H]1C[C@@H]2[C@@H](OC(=O)OCC)c1ccnc2ccc(OC)cc12,Potency,[1],inactive
same,Potency,[2],inactive
same,Potency,[5],inactive
same,Potency,[3],inactive
same,Potency,[6],inactive
same,Potency,[7],inactive
CCOC(=O)N[C@@H]1CC[C@@H]2[C@@H](C1)C[C@H]1C(=O)O[C@H](C)C1[C@H]2/C=C/c1ccc(-c2cccc(F)c2)cn1 (stereo not given in full),Potency,[1],inactive
same,Potency,[5],inactive
same,Potency,[8],inactive
same,Potency,[9],7.64 µM (active)
same,Potency,[3],inactive
CN1CC[C@H](CN2c3ccccc3Sc3ccccc32)C1,Potency,[1],inactive
same,Potency,[5],inactive
same,Potency,[8],inactive
same,Potency,[10],11.2 µM (active)
same,Potency,[3],inactive
same,Potency,[4],12.6 µM (active)
CC(Cc1ccc(O)c(O)c1)C(C)Cc1ccc(O)c(O)c1 (stereo not given),Potency,[1],inactive
same,Potency,[5],inactive
CC(C)C[C@H]1C(=O)O[C@H](Cc2ccc(N3CCOCC3)cc2)C(=O)N(C)[C@@H](CC(C)C)C(=O)O[C@H](C)C(=O)N(C)[C@@H](CC(C)C)C(=O)O[C@H](Cc2ccc(N3CCOCC3)cc2)C(=O)N(C)[C@@H](CC(C)C)C(=O)O[C@H](C)C(=O)N1C,Potency,[1],inactive
same,Potency,[5],inactive
same,Potency,[8],inactive
same,Potency,[3],inactive
c1ccc(CCNCc2ccccc2)cc1,Potency,[1],inactive
same,Potency,[2],inactive
same,Potency,[5],inactive
same,Potency,[3],inactive
same,Potency,[6],inactive
same,Potency,[7],inactive
O=S(=O)(O)c1ccccc1,outcome,[11],inactive
same,Potency,[1],inactive
same,Potency,[2],inactive
same,Potency,[5],inactive
same,Potency,[3],inactive
same,"activity change, negative = inhibition",[4],-15.3%
C[C@H]1[C@H](OC(=O)CCC(=O)O)O[C@@H]2O[C@@]3(C)CC[C@H]4[C@H](C)CC[C@@H]1[C@@]24OO3,Potency,[1],inactive
same,Potency,[2],2.82 µM (active)
same,Potency,[5],inactive
same,Potency,[4],2.24 µM (active)
same,Potency,[12],1.21 µM (active)
CCCOc1cc(N)ccc1C(=O)OCCN(CC)CC,Potency,[1],inactive
same,Potency,[2],inactive
same,Potency,[5],inactive
same,"activity change, negative = inhibition",[4],-10.9%
C[N+]1(CC2CC2)CC[C@]23c4c5ccc(O)c4O[C@H]2C(=O)CC[C@@]3(O)[C@H]1C5 (stereo not given in full),Potency,[1],inactive
same,Potency,[2],inactive
same,Potency,[5],inactive
same,Potency,[3],inactive
same,Potency,[6],inactive
same,Potency,[7],inactive
CS(=O)(=O)Nc1cc2occ(NC=O)c(=O)c2cc1Oc1ccccc1,Potency,[1],inactive
same,Potency,[2],inactive
same,Potency,[5],inactive
same,"activity change, negative = inhibition",[4],-19.1% and -29.3%
O=S(=O)(O)c1ccc2c(N=Nc3ccc(S(=O)(=O)O)c4ccccc34)c(O)c(S(=O)(=O)O)cc2c1,Potency,[1],inactive
same,Potency,[2],inactive
same,Potency,[3],inactive
same,"activity change, negative = inhibition",[4],-21.2%
CCCCCCCC/C=C/CCCCCCCC(=O)O,Potency,[1],inactive
same,Potency,[2],inactive
same,Potency,[5],inactive
same,Potency,[3],inactive
same,Potency,[13],inactive
CCCCC/C=C/C/C=C/CCCCCCCC(=O)O,Potency,[1],inactive
same,Potency,[2],inactive
same,Potency,[5],inactive
same,Potency,[3],inactive
same,Potency,[13],inactive
CCCCCC(O)/C=C/[C@@H]1C(CCCCCCC(=O)O)C(=O)C[C@@H]1O (stereo not given in full),Potency,[1],inactive
same,Potency,[2],inactive
same,Potency,[5],inactive
same,"activity change, negative = inhibition",[4],-20.3%
Cc1cc(C#N)cc(C)c1Oc1nc(Nc2ccc(C#N)cc2)nc(N)c1Br,Potency,[1],inactive
same,Potency,[5],inactive
CN(C)C1C(=O)C(C(N)=O)=C(O)C2(O)C(=O)C3=C(O)c4c(O)ccc(Cl)c4C(C)(O)C3CC12 (stereo not given),Potency,[1],inactive
same,Potency,[2],inactive
same,Potency,[5],inactive
same,Potency,[3],inactive
same,Potency,[6],inactive
C=C1/C(=C/C=C2\CCC[C@]3(C)[C@@H]([C@H](C)CC[C@@H](O)C(C)C)CC[C@@H]23)C[C@@H](O)C[C@@H]1O,Potency,[1],inactive
same,Potency,[5],inactive
Cc1ccc(Sc2ccccc2N2CCNCC2)c(C)c1,Potency,[1],inactive
same,Potency,[2],inactive
same,Potency,[5],inactive
same,Potency,[4],22.4 µM (active)
same,"activity change, negative = inhibition",[4],-7.77%
CCN1C[C@@]2(COC)C3[C@@H](OC)C4[C@@H]1[C@@]3(C1C[C@]3(O)[C@H](OC(=O)c5ccccc5)C1[C@]4(OC(C)=O)[C@@H](O)[C@@H]3OC)[C@@H](OC)C[C@H]2O (stereo not given in full),Potency,[1],inactive
same,Potency,[2],inactive
same,Potency,[5],inactive
same,Potency,[3],inactive
same,Potency,[6],inactive
same,Potency,[7],inactive
CC(CN1c2ccccc2Sc2ccc(S(=O)(=O)N(C)C)cc21)N(C)C (stereo not given),Potency,[1],inactive
same,Potency,[5],inactive
same,Potency,[8],inactive
same,Potency,[9],39.3 µM (active)
Cc1cc(C2=NOC(c3cc(Cl)cc(Cl)c3)(C(F)(F)F)C2)ccc1C(=O)NCC(=O)NCC(F)(F)F (stereo not given),Potency,[1],inactive
same,Potency,[2],inactive
same,Potency,[5],inactive
same,Potency,[3],inactive
same,Potency,[6],inactive
CCN1CCN(Cc2ccc(Nc3ncc(F)c(-c4cc(F)c5nc(C)n(C(C)C)c5c4)n3)nc2)CC1,Potency,[1],inactive
same,Potency,[5],inactive
same,Potency,[9],5.41 µM (active)
same,Potency,[3],inactive
same,Potency,[4],10 µM (active)
O=C1[C@@H]2[C@H]3CC[C@H](C3)[C@@H]2C(=O)N1C[C@@H]1CCCC[C@H]1CN1CCN(c2nsc3ccccc23)CC1,Potency,[1],inactive
same,Potency,[5],inactive
same,Potency,[9],12.1 µM (active)
same,Potency,[4],31.6 µM (active)
same,Potency,[12],3.04 µM (active)
